Laboratory results published in PubChem BioAssay (NCATS).
Records with an inconclusive call do not appear. Calls of active or inactive are those of the source. Calls follow the shape of the dose curve; as a rule, active = well fitted curve in the direction sought with a large enough effect; inconclusive = small, poorly fitted or top-dose-only effect, or another doubt; inactive = no such curve, though single readings can be large; an effect the other way counts as inactive or inconclusive.

Assays:
[1] = target: Rap guanine nucleotide exchange factor 3 (Homo sapiens) (UniProt O95398); assay: Confirmatory qHTS for agonist of cAMP-regulated guanine nucleotide exchange factor 3 (EPAC1) (AID 1645881); conditions: EPAC1 Rap1B BODIPY-GDP exchange fluorescence; series mostly up to 154 µM;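 also: EPAC1 catalysed release of BODIPY-GDP from Rap1B seen as fluorescence loss; 100% = effect of cAMP agonist control; nearly all actives have a fitted effect of over 75% in size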
Rap guanine nucleotide exchange factor 3 (Homo sapiens), sequence (O95398 whole entry, looked up): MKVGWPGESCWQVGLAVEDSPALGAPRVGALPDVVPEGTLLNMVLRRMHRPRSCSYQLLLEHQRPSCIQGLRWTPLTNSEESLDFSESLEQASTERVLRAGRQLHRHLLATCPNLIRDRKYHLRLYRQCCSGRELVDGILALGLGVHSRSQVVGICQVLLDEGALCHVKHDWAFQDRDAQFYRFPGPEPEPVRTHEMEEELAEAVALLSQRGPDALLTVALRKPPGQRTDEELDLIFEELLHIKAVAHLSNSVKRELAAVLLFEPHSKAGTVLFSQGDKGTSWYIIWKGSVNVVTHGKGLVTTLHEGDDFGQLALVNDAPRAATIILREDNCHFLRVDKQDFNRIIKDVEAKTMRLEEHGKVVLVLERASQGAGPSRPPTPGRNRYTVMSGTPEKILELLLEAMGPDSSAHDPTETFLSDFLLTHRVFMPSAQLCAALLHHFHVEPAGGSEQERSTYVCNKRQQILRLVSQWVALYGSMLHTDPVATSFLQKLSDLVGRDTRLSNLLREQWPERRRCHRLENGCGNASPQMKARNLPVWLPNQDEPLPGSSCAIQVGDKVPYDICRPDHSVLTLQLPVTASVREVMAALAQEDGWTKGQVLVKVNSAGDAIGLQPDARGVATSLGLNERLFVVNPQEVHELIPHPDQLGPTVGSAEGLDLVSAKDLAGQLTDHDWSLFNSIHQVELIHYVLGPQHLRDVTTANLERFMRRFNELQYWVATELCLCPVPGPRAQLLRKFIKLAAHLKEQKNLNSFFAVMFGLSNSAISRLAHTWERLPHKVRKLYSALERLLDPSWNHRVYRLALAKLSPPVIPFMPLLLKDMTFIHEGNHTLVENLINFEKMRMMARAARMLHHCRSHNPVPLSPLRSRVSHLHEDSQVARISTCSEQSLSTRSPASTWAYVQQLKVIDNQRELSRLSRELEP

[2] = target: Rap guanine nucleotide exchange factor 4 (Homo sapiens) (UniProt Q8WZA2); assay: Confirmatory qHTS for agonist of cAMP-regulated guanine nucleotide exchange factor 4 (EPAC2) (AID 1645884); conditions: EPAC2 GEF activity, Rap1B-BODIPY-GDP fluorescence; series mostly up to 154 µM;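 also: nucleotide exchange releases bodipy-GDP from Rap1 and this lowers its fluorescence; % is scaled to controls: 0 for no effect and ±100 for the full control effect; nearly all actives have a fitted effect of over 65% in size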
Rap guanine nucleotide exchange factor 4 (Homo sapiens), sequence (Q8WZA2 whole entry, looked up): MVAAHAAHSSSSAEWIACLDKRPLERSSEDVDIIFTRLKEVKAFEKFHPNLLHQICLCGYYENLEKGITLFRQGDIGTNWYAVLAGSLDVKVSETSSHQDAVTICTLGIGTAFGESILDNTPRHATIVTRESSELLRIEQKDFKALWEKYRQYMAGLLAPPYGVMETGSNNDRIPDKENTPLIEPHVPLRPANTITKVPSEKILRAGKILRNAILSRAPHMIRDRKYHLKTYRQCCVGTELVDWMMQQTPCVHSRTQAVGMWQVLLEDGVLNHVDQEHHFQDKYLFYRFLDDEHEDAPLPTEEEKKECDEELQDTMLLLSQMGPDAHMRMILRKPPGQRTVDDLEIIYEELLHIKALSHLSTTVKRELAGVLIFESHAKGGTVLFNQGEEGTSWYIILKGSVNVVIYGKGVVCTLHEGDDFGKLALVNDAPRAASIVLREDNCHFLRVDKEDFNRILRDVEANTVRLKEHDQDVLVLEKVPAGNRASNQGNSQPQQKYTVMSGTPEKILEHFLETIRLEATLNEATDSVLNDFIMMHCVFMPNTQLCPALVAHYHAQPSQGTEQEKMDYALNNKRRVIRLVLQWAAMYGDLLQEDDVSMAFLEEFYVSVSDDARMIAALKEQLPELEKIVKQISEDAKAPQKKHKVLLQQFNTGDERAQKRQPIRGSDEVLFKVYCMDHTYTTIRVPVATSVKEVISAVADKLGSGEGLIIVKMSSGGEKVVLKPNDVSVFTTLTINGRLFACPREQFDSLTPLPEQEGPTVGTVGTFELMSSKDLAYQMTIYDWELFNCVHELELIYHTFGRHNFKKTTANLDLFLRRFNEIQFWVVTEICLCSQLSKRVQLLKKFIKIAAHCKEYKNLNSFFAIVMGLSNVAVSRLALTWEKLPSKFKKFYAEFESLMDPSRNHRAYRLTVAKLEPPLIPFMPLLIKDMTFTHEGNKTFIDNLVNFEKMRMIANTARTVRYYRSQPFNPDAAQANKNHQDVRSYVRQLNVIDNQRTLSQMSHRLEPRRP

[3] = target: Rap guanine nucleotide exchange factor 4 (Homo sapiens) (UniProt Q8WZA2); assay: Confirmatory qHTS for antagonist of cAMP-regulated guanine nucleotide exchange factor 4 (EPAC2) (AID 1645885); conditions: EPAC2 Rap1B-BODIPY-GDP exchange fluorescence, biochemical; series mostly up to 12.7 µM; also: nearly all actives have a fitted effect of over 25% in size; also: potency is read from the fitted curve at half-maximal effect; as to activity change, negative = inhibition: % is scaled to controls: 0 for no effect and ±100 for the full control effect
[4] = target: Rap guanine nucleotide exchange factor 3 (Homo sapiens) (UniProt O95398); assay: Counterscreen qHTS for antagonist of cAMP-regulated guanine nucleotide exchange factor 3 (EPAC1) (AID 1645888); conditions: Rap1B-BODIPY-GDP nucleotide exchange, fluorescence; series mostly up to 154 µM;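 also: fluorescence loss as bound BODIPY-GDP is released from Rap1B; % of control where 0% means no effect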
Summary of the method: (§1)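 Rap1B-BODIPY-GDP 250 nM + GDP 50 uM; cpds 7-pt, final 9.74 nM–152 uM (activator mode) or from 7.32 nM upwards (inhibitor mode); RT; FI 480/540 nm at 5 and 30 min, then ± cAMP, reread.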

[5] = target: Rap guanine nucleotide exchange factor 3 (Homo sapiens) (UniProt O95398); assay: Counterscreen qHTS for agonist of cAMP-regulated guanine nucleotide exchange factor 3 (EPAC1) (AID 1645889); conditions: EPAC1 Rap1B-BODIPY-GDP exchange, fluorescence; series mostly up to 154 µM; also: nearly all actives have a fitted effect of over 40% in size; also: potency is read from the fitted curve at half-maximal effect; as to activation: % of control where 0% means no effect
Summary of the method: as §1

CCn1c(C(=O)N2CCc3ccccc3C2)cc2sccc21
active: Potency [3] 53.6 µM
inactive: Potency [1] | Potency [2] | Potency [4] | Potency [5]

O=c1[nH][nH]c(-c2ccccc2O)c1C(C[N+](=O)[O-])c1ccc(Cl)cc1Cl (stereo not given)
inactive: Potency [1] | Potency [2] | Potency [3] | Potency [4] | Potency [5]

O=C(NCc1ccccc1)C(c1ccc(-c2ccccc2)cc1)n1c(=O)c(-c2ccco2)nc2ccccc21 (stereo not given)
inactive: Potency [1] | activation [2] -1.87% [at 17.1 µM, percent relative to cAMP agonist control] | Potency [3] | activity change, negative = inhibition [4] 1.9% [at 30.8 µM] | activation [5] 21.4% [at 30.8 µM]

Cc1cccc(NC(=O)CSCC(=O)N(C)CCOc2ccc(Cl)cc2)c1
inactive: Potency [1] | Potency [2] | Potency [3] | Potency [4] | Potency [5]

CCOC(=O)C1CCc2c(ccc3ccccc23)N1CCC#N (stereo not given)
inactive: Potency [1] | activation [2] 0.813% [at 17.1 µM, percent relative to cAMP agonist control] | Potency [3] | activity change, negative = inhibition [4] -15.2% [at 30.8 µM] | activation [5] 2.64% [at 30.8 µM]

CCOC(=O)C1Nc2ccc(C(F)(F)F)cc2C2C=CCC12 (stereo not given)
inactive: Potency [1] | activation [2] 1.4% [at 17.1 µM, percent relative to cAMP agonist control] | Potency [3] | activity change, negative = inhibition [4] -11.7% [at 30.8 µM] | activation [5] 11.6% [at 30.8 µM]

Cc1ccc(C)c(N2CCN(C(=O)c3cccn4c(=O)c5ccccc5nc34)CC2)c1
inactive: Potency [1] | Potency [2] | Potency [3] | Potency [4] | Potency [5]

Cc1cccc(C(=O)c2c(N)sc3c2CCCC3)c1
inactive: Potency [1] | activation [2] -0.129% [at 17.1 µM, percent relative to cAMP agonist control] | Potency [3] | activity change, negative = inhibition [4] -3.46% [at 30.8 µM] | activation [5] 9.69% [at 30.8 µM]

CC(=Cc1ccccc1)C=C1SC(=S)N(CCCC(=O)Nc2ccc(C(=O)O)cc2)C1=O
inactive: Potency [1] | Potency [2] | Potency [3] | Potency [4] | Potency [5]

CCC1(c2ccccc2)SCC(c2ccccc2)=NC1=O (stereo not given)
inactive: Potency [1] | Potency [2] | Potency [3] | Potency [4] | Potency [5]

O=C(O)c1ccccc1NS(=O)(=O)c1ccc(NN=Cc2ccccc2F)c([N+](=O)[O-])c1
inactive: Potency [1] | activation [2] 4.76% [at 17.1 µM, percent relative to cAMP agonist control] | Potency [3] | activity change, negative = inhibition [4] -10.7% [at 30.8 µM] | activation [5] 23.2% [at 30.8 µM]

O=C(NCC(c1ccco1)N1CCCC1)c1ccccc1Sc1ccc(C(F)(F)F)cc1[N+](=O)[O-] (stereo not given)
inactive: Potency [1] | Potency [2] | Potency [3] | Potency [4] | Potency [5]

Cc1cc(Br)cc(Cl)c1OC(=O)c1ccncc1
active: Potency [3] 37.9 µM
inactive: Potency [1] | Potency [2] | Potency [4] | Potency [5]

Cn1c(COc2ccccc2C(C)(C)C)nc2ccccc21
active: Potency [5] 15.8 µM
inactive: Potency [1] | Potency [2] | Potency [3] | Potency [4]

COc1cc(O)c(C=NN2C(=O)CSC2=S)c(OC)c1
inactive: Potency [1] | Potency [2] | Potency [3] | Potency [4] | Potency [5]

Cc1ccc2oc(=O)n(CCOc3ccccc3C)c2c1
inactive: Potency [1] | activation [2] 11.2% [at 17.1 µM, percent relative to cAMP agonist control] | Potency [3] | activity change, negative = inhibition [4] -6.86% [at 30.8 µM] | activation [5] 15.6% [at 30.8 µM]

CC(C)(C)n1nc(Cc2cccc3ccccc23)c(C#N)c1N
inactive: Potency [1] | Potency [2] | Potency [3] | Potency [4] | Potency [5]

O=C(CSc1ccc(-c2ccco2)nn1)c1ccc(F)cc1
inactive: Potency [1] | Potency [2] | Potency [3] | Potency [4] | Potency [5]

COc1ccc(N(CC(=O)NC2CCCCCCC2)S(=O)(=O)c2c(C)nn(C)c2C)cc1
inactive: Potency [1] | Potency [2] | Potency [3] | Potency [4] | Potency [5]

O=C1/C(=C/c2cccc(F)c2)SC(=S)N1NS(=O)(=O)c1ccccc1
inactive: Potency [1] | Potency [2] | Potency [3] | Potency [4] | Potency [5]

COc1ccccc1NC(=O)CSc1sc2c(O)cc(=O)[nH]c2c1C#N
inactive: Potency [1] | activation [2] 3.66% [at 17.1 µM, percent relative to cAMP agonist control] | Potency [3] | activity change, negative = inhibition [4] 0.384% [at 30.8 µM] | activation [5] 12.5% [at 30.8 µM]

Cc1ccc2nc(-c3ccco3)c(Cc3cccc(Cl)c3)n2c1
inactive: Potency [1] | activation [2] 2.28% [at 17.1 µM, percent relative to cAMP agonist control] | Potency [3] | activity change, negative = inhibition [4] -5.77% [at 30.8 µM] | activation [5] 14.3% [at 30.8 µM]

Cc1ccc(CNC(=O)c2c[nH]n3c(=O)c(Cc4ccc(Cl)cc4)c(C)nc23)cc1
inactive: Potency [1] | Potency [2] | Potency [3] | Potency [4] | Potency [5]

COc1ccc(/C=N/NC(=O)c2cc(C(C)(C)C)[nH]n2)cc1COc1ccc(F)cc1F
inactive: Potency [1] | activation [2] 3.4% [at 17.1 µM, percent relative to cAMP agonist control] | Potency [3] | activity change, negative = inhibition [4] -14.1% [at 30.8 µM] | activation [5] 19.8% [at 30.8 µM]

Cc1ccc(C(=O)Cc2ccccc2)c(O)c1
inactive: Potency [1] | activation [2] 0.272% [at 17.1 µM, percent relative to cAMP agonist control] | Potency [3] | activity change, negative = inhibition [4] -3.71% [at 30.8 µM] | activation [5] 23.4% [at 30.8 µM]

N#Cc1c(SCC(=O)Nc2nncs2)sc2c(O)cc(=O)[nH]c12
inactive: Potency [1] | Potency [2] | Potency [3] | Potency [4] | Potency [5]

CCO[C@@H]1OC(C(=O)N2CCN(Cc3ccc4c(c3)OCO4)CC2)=C[C@H](C2CCCCC2)[C@H]1CCCO
inactive: Potency [1] | Potency [2] | Potency [3] | Potency [4] | Potency [5]

N#Cc1c(NC(=O)C2CC=CCC2C(=O)O)sc2c1CCCCCC2 (stereo not given)
inactive: Potency [1] | activation [2] -2.41% [at 17.1 µM, percent relative to cAMP agonist control] | Potency [3] | activity change, negative = inhibition [4] -15.2% [at 30.8 µM] | activation [5] 6.58% [at 30.8 µM]
